Screening data as filed in PubChem.
NTMT1 inhibitor: NTMT1 methyltransferase inhibition; Potency, µM (highest dose often 114 µM), inactives show at the top dose activity change, negative = inhibition, hits mostly inhibitors; hit rate 2.5% among 59,000; NTMT1 MTase-Glo SAH luminescence, purified enzyme; Q9BV86;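 also: potency is read from the fitted curve at half-maximal effect; plate controls were DMSO vehicle for no effect and no enzyme for full effect; nearly all actives have a fitted effect of over 65% in size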
Target sequence (Q9BV86 whole entry, looked up): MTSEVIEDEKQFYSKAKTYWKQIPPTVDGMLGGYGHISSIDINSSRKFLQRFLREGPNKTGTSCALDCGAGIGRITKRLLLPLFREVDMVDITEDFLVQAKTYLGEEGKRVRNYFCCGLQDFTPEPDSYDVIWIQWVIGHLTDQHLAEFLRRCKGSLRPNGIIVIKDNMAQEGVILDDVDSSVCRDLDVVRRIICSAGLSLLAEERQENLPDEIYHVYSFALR
GPR32 ag: activates human resolvin D1 receptor GPR32; O75388; CHO-K1 GPR32 beta-arrestin PathHunter luminescence, 90 min; zero percent set by DMSO-only wells; activation, % at 76.9 µM; hit rate 2.5% among 48,000;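 active = activation of at least 60% and not above a set upper limit, about 1 call in 100 departs from these limits; inconclusive = activation of 40% to 60%, or above that upper limit; inactive = activation under 40%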; also: 0% is about no effect
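Luminescent readout of beta-Gal complementation quantifies ligand-induced beta-arrestin association with GPR32 in CHO-K1 cells; 90 min compound incubation at 37 °C, detection 1 h at room temperature.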
FH mod: Identification of activators of human fumarate hydratase by quantitative high-throughput screening | Fumarate hydratase, mitochondrial (Homo sapiens), P07954 | FH coupled MDH/diaphorase resazurin fluorescence, 15 min | Potency, µM (series often up to 79.9 µM), for inactives: top-dose activity change, negative = inhibition, usual class: inhibitors | hit rate 0.22% among 54,000; also: potency is read from the fitted curve at half-maximal effect; % is scaled to controls: 0 for no effect and ±100 for the full control effect; the screen sought activators but most active calls are inhibition curves; nearly all actives have a fitted effect of over 45% in size
Target sequence (P07954 whole entry, looked up): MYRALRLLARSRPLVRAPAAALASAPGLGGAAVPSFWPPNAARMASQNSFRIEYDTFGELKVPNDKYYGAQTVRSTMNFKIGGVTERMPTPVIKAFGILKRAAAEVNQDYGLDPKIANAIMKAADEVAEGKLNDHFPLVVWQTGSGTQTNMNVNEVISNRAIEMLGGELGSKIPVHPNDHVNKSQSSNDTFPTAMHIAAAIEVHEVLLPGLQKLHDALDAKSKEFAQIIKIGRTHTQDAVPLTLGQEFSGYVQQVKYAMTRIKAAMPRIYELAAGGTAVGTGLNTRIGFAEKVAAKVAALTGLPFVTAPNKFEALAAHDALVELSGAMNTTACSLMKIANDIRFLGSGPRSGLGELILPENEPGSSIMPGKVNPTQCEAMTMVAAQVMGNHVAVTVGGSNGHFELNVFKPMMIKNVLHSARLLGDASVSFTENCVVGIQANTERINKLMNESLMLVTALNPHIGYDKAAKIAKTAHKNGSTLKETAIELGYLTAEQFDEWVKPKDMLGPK
SKOV3 invasion: blocks SKOV3ip1 adhesion and invasion in omental model; SKOV3ip1-GFP adhesion/invasion on 3D omental model, fluorescence; Potency, µM (doses to about 45.8 µM), for the others: at the highest dose activity change, negative = inhibition, most hits filed as inhibitors; hit rate 0.1% among 46,000;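 also: potency is read from the fitted curve at half-maximal effect; plate controls were DMSO wells for no effect and tomatine positive control wells for full effect; nearly all actives have a fitted effect of over 65% in size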
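qHTS, 4-pt dose (0.36-46 umol/L); SKOV3ip1-GFP, 1,200 cells/well, no FBS; primary omental fibroblast/mesothelial co-culture 48 h pre-grown; 2 h RT + 16 h 37 C; PBS wash, 4% PFA; GFP count 488/509 nm.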
* hit, by the source's call; i = inactive; ? = inconclusive; . = not tested or not shown; ! = not confirmed by another sample; [ ] = another dose, or the depositor's remark. Shown are actives, neighbours in structure and some others; about 3.9% of the full set was active somewhere. Unless noted, calls follow the shape of the dose curve; as a rule, active = well fitted curve in the direction sought with a large enough effect; inconclusive = small, poorly fitted or top-dose-only effect, or another doubt; inactive = no such curve, though single readings can be large; an effect the other way counts as inactive or inconclusive.

SMILES	NTMT1 inhibitor	GPR32 ag	FH mod	SKOV3 invasion
Cc1ccc(C)c(SC2=N[S+](=O)([O-])c3cc(C(=O)Nc4ccc5ncccc5c4)ccc32)c1	-1.7%	.	.	.
Cc1ccc(OCCn2c(CCNC(=O)C3CCNCC3)nc3ccccc32)cc1	-2.6%[57.5 µM]	.	.	.
COc1ccc(OC)c(C(=O)CC2(O)C(=O)N(Cc3ccccc3C)c3ccccc32)c1 (configuration not stated)	?	-21.5	?	0.8%
CC1(C)CC2C(O)C3=C(CC(C)(O)C2C1)C(=O)OC3 (configuration not stated)	4.1%[57.5 µM]	.	5.4%	.
C[C@]12CC[C@@H]3c4ccc(O)cc4CC[C@H]3[C@@H]1C[C@@H](O)[C@@H]2O	?	-3.9	-11.0%[53.3 µM]	.
CN[C@@H](C)C(=O)N[C@H]1CCCC[C@H]2CC[C@@H](C(=O)N[C@@H](c3ccccc3)c3cn(CCCCc4ccc(CCCCn5cc([C@@H](NC(=O)[C@@H]6CC[C@@H]7CCCC[C@H](NC(=O)[C@H](C)NC)C(=O)N76)c6ccccc6)nn5)cc4)nn3)N2C1=O	28.2µM*!	.	-7.8%[53.3 µM]	14.3%
Cc1ccccc1-c1nc2cc(NC(=O)Cc3ccc(Cl)cc3)ccc2o1	6.3%	118.0*	4.1%	i
CC1(C)C=Cc2c(ccc3c2N=C2C(C)(C)[C@@H]4C[C@]56CCCN5C(=O)[C@@]4(C[C@]23O)NC6=O)O1	17.5%[29.8 µM]	.	-8.2%[53.3 µM]	.
CC(=O)Nc1ccc(-c2nnc(SCC(=O)c3ccc([N+](=O)[O-])cc3)o2)cc1	5.1%	64.0*	-10.1%	i
CCN(CC)CCCNC(=O)c1ccc(-c2nc(CN3CCc4ccccc43)c(C)o2)cc1	-17.9%	95.3*	-3.4%	?
COc1ccc(C2Nc3ccccc3C(=O)N2CCO)cc1COc1ccc(NC(C)=O)cc1 (configuration not stated)	-1.3%	.	.	.
Cc1ccc(Cl)c(Nc2ccccc2C(=O)O)c1Cl	44.4%[57.5 µM]	103.0*!	?	.
Cc1cccc(N2CCN(c3ccc(C(=O)O)cc3NC(=O)c3cccc(Cl)c3)CC2C)c1 (configuration not stated)	79.4µM*	5.5	-24.7%	3.3%
CN(C(=O)Nc1cn(C)c(=O)c2ccccc12)c1ccccc1	-3.3%	-59.9	35.5µM*[activator]	-9.2%
COc1ccc(OCC(=O)Nc2cc(-c3cccc(Cl)c3)nn2-c2ccccc2)cc1	2.6%	100.2*	-4.6%	-0.2%
Cc1cnc(Nc2ccc(F)cc2Cl)nc1-c1c[nH]c(C(=O)N[C@H](CO)c2cccc(Cl)c2)c1	9.1%	.	-19.0%	?
Cn1c(NC[C@@H](N)Cc2ccccc2)nc(-c2ccncc2)c(-c2ccc3ccccc3c2)c1=O	?	.	-6.4%	.
Cc1c(-c2cccc(NC(=O)c3ccc(F)c(F)c3)c2)nc2ncccn12	-1.5%	64.1*	-6.8%	-3.8%
COc1cc(OC2CCN(C)CC2)ccc1Nc1ncc2c(n1)n(C1CCCC1)c(=O)n2C	-5.0%	.	4.1%[53.3 µM]	18.0%
CN1CCN(c2ccc(Nc3nc(-c4ccncc4)nc4ccccc34)cc2F)CC1	22.4µM*	.	.	.
CCN(CC)c1cc(C)c2cc(NC(=O)c3cccc(F)c3)ccc2n1	?	92.4*	-21.6%	-5.7%
Cc1ncc(CCCN(C)C)cc1Nc1ncc2c(n1)-c1ccc(C(F)(F)F)cc1NC(=S)C2	31.6µM*	.	23.1%	.
O=C1OC(c2ccc(O)cc2)C(O)=C1Cc1ccccc1 (configuration not stated)	9.6%[57.5 µM]	.	-1.3%	.
O=C(CNC(=O)c1ccccc1)N[C@H](C(=O)Nc1cc(C(F)(F)F)ccc1Cl)c1ccccc1	12.9%	.	.	.
Cc1ccc(OCC(O)Cn2c(=N)n(CCN3CCCCC3)c3ccccc32)cc1 (configuration not stated)	?	-1.0	-5.9%	8.91µM*
SMILES	NTMT1 inhibitor	GPR32 ag	FH mod	SKOV3 invasion
CNC(=O)c1ccc(-c2cnc3ncc(Cc4ccc5ncccc5c4)n3n2)cc1F	2.6%[57.5 µM]	.	-4.9%	-6.8%
CC(C)c1ccc(NC(=O)C2(C)Cc3ccccc3C(=O)O2)cc1 (configuration not stated)	-5.1%	78.6*	-4.7%	6.6%
O=C1NS(=O)(=O)c2cc3c(cc21)C(=O)NS3(=O)=O	17.3%	.	.	.
Cc1ccc(NC(=O)CC2Oc3ccc(C)cc3NC2=O)c(C)c1 (configuration not stated)	?	0.2	-2.7%	-10.6%
COc1ccc2c(C)c(CCC(=O)NCCc3ccc(Cl)cc3)c(=O)oc2c1	.	107.5*	.	i
Cn1cc(C2=C(c3ccc(Cl)cc3Cl)C(=O)NC2=O)c2ccccc21	2.4%	-34.8	0.4%	.
Nc1nc2c(cnn2CCCc2ccc(O)cc2)c2nc(-c3ccco3)nn12	-2.3%[57.5 µM]	.	3.2%	.
CC(C)S(=O)(=O)Nc1ccc(F)c(C(=O)c2c[nH]c3ncc(-c4cccnc4)cc23)c1F	-5.7%[57.5 µM]	.	-5.8%	.
COc1cc2ncnc(Nc3cccc(O)c3)c2cc1OC	-9.5%[57.5 µM]	.	-5.7%	.
CN(C)CCCN1c2ccccc2Sc2ccc(C(F)(F)F)cc21	?	-15.4	-24.3%[53.3 µM]	.
Cc1cc(Nc2cccc(C(F)(F)F)c2)nc2ccc(NC(=O)Cc3ccc(Cl)cc3)cc12	13.9%	19.3	?	i
Cc1c(-c2cccc(NC(=O)Nc3ccc(Cl)cc3)c2)nc2ncccn12	-0.5%	?	-23.5%	-6.3%
CCOC(=O)c1cccc(NC(=O)CN2C(=O)c3ccccc3Sc3ncccc32)c1	-2.4%	72.0*	-38.4%	28.6%
Cc1ccc(-c2nc(NC(=O)CSc3cc(C)c4ccccc4n3)ns2)cc1	39.8µM*	1.7	-1.6%	-2.7%
CC1=C(C(=O)OCC2CCCCC2)C(c2ccc(F)cc2F)CC(=O)N1 (configuration not stated)	-2.7%	13.2	-2.0%	i
CC(C)Nc1cc(C(F)(F)F)cc2nc(NC(=O)c3cccnc3)nn12	3.5%[57.5 µM]	.	0.9%	-0.6%
Cc1cc(Br)ccc1NC(=O)c1coc(=O)c2ccccc12	6.9%	71.9*	-4.3%	4.8%
c1ccc(Cn2c(-c3ccc(OCC(C4CCNCC4)n4c(-c5ccccc5)nc5ccccc54)cc3)nc3ccccc32)cc1 (configuration not stated)	28.2µM*	.	4.8%	.
N#C/C(=C\c1ccc(-c2cc(Cl)ccc2Cl)o1)C(=O)Nc1ccccc1C(=O)O	10µM*	111.3*	-18.0%	-29.8%
Cc1cccc(NC(=O)CSc2nc3ccc(NC(=O)c4ccccc4)cc3s2)c1	3.1%	60.2*	2.7%	-23.8%
COc1cc(Nc2nc(-c3ccncc3)nc3ccccc23)ccc1N1CCN(C)CC1	8.91µM*	.	.	.
CO[C@H]1C[C@@H]2CC[C@@H](C)[C@@](O)(O2)C(=O)C(=O)N2CCCC[C@@H]2C(=O)O[C@H]([C@H](C)C[C@@H]2CC[C@H](OCCO)[C@H](OC)C2)CC(=O)[C@H](C)C=C(C)[C@@H](O)[C@@H](OC)C(=O)[C@H](C)C[C@H](C)C=CC=CC=C1C	0.9%[57.5 µM]	.	-1.9%[53.3 µM]	10.9%
